Tg IFNy HTS: T. gondii growth inhibition with IFN-gamma, primary screen, cell-based. Toxoplasma gondii growth in IFN-gamma-treated host cells; active compounds read low. activity change, negative = inhibition, % (concentration not given with the values). AID 1259416, 2018. hit rate 3.8% among 69,000; in the data active means activity change below about -70%, passing the limit was not always enough;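 further: host cells are HeLa cells infected with Toxoplasma gondii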
Each line names hits and unclear results; the compound was inactive in the other large screens. Many of the other results were omitted from the sample, so hits are more common in it than they were.

CCN1CC[C@@H]2Oc3ccccc3S(=O)(=O)N(CC3CC3)[C@@H]2CC1	none
Cc1nc2[nH]nc(C)n2c(=O)c1CC(=O)Nc1ncc(Cc2ccccc2F)s1	none
CC(COc1ccccc1)N(CCCl)Cc1ccccc1 (configuration not stated)	none
CC1CCN(S(=O)(=O)c2ccc3c(c2)CCC(=O)N3CC(=O)Nc2cccc(Cl)c2)CC1	Tg IFNy HTS -87
COc1ccc2c3c(n(C)c2c1)[C@H](CO)N(CC1CC1)CC31CN(C(=O)c2ccc3c(c2)OCO3)C1	none
COc1ccc(C(=O)Nc2ccc(-c3nc(Cn4nc(C)c(C)c4C)c(C)o3)cc2)cc1	Tg IFNy HTS -93
COc1ccc(-c2nc(NCCCN3CCN(c4cc(C)ccc4C)CC3)c3ccccc3n2)cc1	none
Cc1c(C(=O)N2CCC(C)CC2)oc2ccc3c(c12)C(=O)CC1(CCCCCC1)O3	Tg IFNy HTS -110
CC(C)CN1C(=O)CCc2cc(NS(=O)(=O)c3ccc(F)c(F)c3)ccc21	none
COc1ccc(OC)c(NC(=O)N2CCC3(CC2)Nc2cc(C)ccc2-n2cccc23)c1	none
COc1cc([C@@H]2c3cc4c(cc3[C@@H](O[C@@H]3O[C@@H]5CO[C@@H](c6cccs6)O[C@H]5[C@H](O)[C@H]3O)[C@H]3COC(=O)[C@H]23)OCO4)cc(OC)c1O	Tg IFNy HTS -71
Cc1nc(C)c(-c2ccc(-n3cccn3)cc2)s1	none
Cc1ccc(F)cc1-n1c(-c2ccn[nH]2)n[nH]c1=O	none
CCCCOc1ccc(-c2nnc(-c3cccs3)n2-c2ccccc2)cc1	Tg IFNy HTS -80
Cc1ccc(NC(=O)c2nnn(Cc3nc(-c4ccc(OC(C)C)cc4)oc3C)c2C)c(C)c1	Tg IFNy HTS -98
Fc1ccc(C2Oc3ccc(Cl)cc3C3=C2C(c2ccccc2)n2ncnc2N3)cc1 (configuration not stated)	none
NCC1CCN(C(=O)c2cccc(NCc3ccc(F)cc3)c2)C1 (configuration not stated)	none
Oc1ccc(O)c(Cc2nc3ccccc3s2)c1	Tg IFNy HTS -93
Cc1cccc(CNC(=O)CN2C(=O)CCc3cc(S(=O)(=O)N4CCCCC4C)ccc32)c1 (configuration not stated)	none
Cc1noc([C@H]2COC[C@@H]3CN(C(=O)Cc4ccccc4F)C[C@@H]32)n1	none
COc1cc2c(=O)c(-c3ccc(O)cc3)coc2cc1O	none
Cc1cc(C)c2c(c1)CC(C)(C)c1[nH]c(-c3ccc(Cl)cc3Cl)nc1-2	Tg IFNy HTS -71
CCOc1ncccc1-c1ccc(C)nc1N	Tg IFNy HTS -90.0
Cc1ccc(Nc2nc3nonc3n3cnnc23)cc1Cl	Tg IFNy HTS -106
C=CCOCc1nnn2c1CN(C1CCOCC1)CCC2	none
COc1ccc(NC(=O)N2CCOCC2)cc1	none
Cc1nn(-c2ccc3ccccc3n2)c2c1C(=O)CC(C)(C)C2	Tg IFNy HTS -95
Nc1nc2ccc(-c3nc4ccccc4[nH]3)cc2s1	none
C[C@H](CO)N1C[C@H](C)[C@H](CN(C)C(=O)NC2CCCC2)Oc2cc(-c3cncnc3)ccc2S1(=O)=O	none
Cc1cc(C)n(C2CCN(Cc3c(C)nc4ccccn34)CC2)n1	none
COc1ccc(C2NCCc3c2[nH]c2ccccc32)cc1CN1CCN(c2ccc([N+](=O)[O-])cc2)CC1 (configuration not stated)	Tg IFNy HTS -117
CC(C)OC(=O)OCOP(=O)(CO[C@H](C)Cn1cnc2c(N)ncnc21)OCOC(=O)OC(C)C	Tg IFNy HTS -78
COCC1CN(C(=O)CS(C)(=O)=O)Cc2ncn(CC3CC3)c21 (configuration not stated)	none
Cn1ccnc1-c1nccn1Cc1ccc(CN2CCCC2)cc1	none
CC(C)NC(=O)N1CCC2(CC1)CCn1c(-c3cnn(C)c3)cnc12	none
CCOc1ncccc1-c1cc(CC)nc(N(C)C)n1	none
CS(=O)(=O)N1C[C@@H]2COC[C@@]2(Cc2nnc(C3CC3)o2)C1	none
O=C(NCc1ccccc1Cl)c1nc(Nc2ccccc2)c2ccccc2n1	none
COc1ccc(C)cc1NC(=O)N(C)C(C)c1nc(C)sc1C (configuration not stated)	none
CN(CC1CCCO1)C(=O)c1coc(COc2ccc(F)cc2Cl)n1 (configuration not stated)	none
O=C(c1ccc2c3c(cccc13)CC2)C1CCCN(C(=O)c2cn3ccccc3n2)C1 (configuration not stated)	none
COc1cccc(NC(=O)Cn2c(=O)cc(C(=O)N3CCOCC3)c3ccccc32)c1	none
CNc1ccccc1C(=O)N(C)C(C)c1ccc(OC)cc1 (configuration not stated)	none
CN(C)C(=O)COCC1CN(c2ncc(F)cn2)Cc2ccnn2C1 (configuration not stated)	none
COCC#Cc1ccc2c(c1)O[C@@H](CN(C)C(=O)C1CCOCC1)[C@@H](C)CN([C@H](C)CO)S2(=O)=O	none
COc1ccc(N(Cc2nc(-c3cccc(C)c3)oc2C)S(=O)(=O)c2cccs2)cc1	none
COc1ccc(CN2CCC3(CC2)OC(C(=O)Nc2ccc(C)nc2)Cn2ccnc23)cc1 (configuration not stated)	none
COCC1CC2(CCN(Cc3nccs3)CC2)CO1 (configuration not stated)	none
COc1cc(C(=O)Nc2ccc(N3CCCCC3)c(C(F)(F)F)c2)nc(OC)n1	Tg IFNy HTS -82.0
O=C(O)c1nn(Cc2ccccn2)c2c1CN(C(=O)CN1CCCCC1)CC2	none
O=C(NCCC1=CCCCC1)C1CC12CCN(Cc1ccc3ccccc3c1)CC2 (configuration not stated)	none
Cc1ccc(-c2coc(-c3ccc(NC(=O)c4ccccc4)cc3)n2)cc1	none
O=C(NCc1cccs1)c1cccc2[nH]cc(CN3CCCC3)c12	none
COc1cc2c(cc1CN(Cc1nccn1C)C1CC1)CCC2	none
CC(NC(=O)Cc1nc2ccccc2[nH]1)c1ccc(O)c(F)c1 (configuration not stated)	none
COc1cccc(NC(=O)c2nc(Nc3ccc(C)cc3)c3ccccc3n2)c1	Tg IFNy HTS -88
COc1ccc(-c2nc(Nc3ccc(C)cc3)c3ccccc3n2)cc1	none
CNC(=O)[C@H]1C[C@@H]2CN(Cc3cnn(C)c3)C[C@@H]2N1C	none
Cn1c(C(=O)NCc2ccco2)cc2c1c1ccccc1n2CC1CC1	none
CCN(CC)CC(=O)N1CCC(N2C(=O)NC3(CCN(C(=O)C(C)C)CC3)C2=O)CC1	none
CCCNc1c(C(=O)OC)c(=O)[nH]c2c(Cl)cccc12	none
O=C(COc1ccc(F)cc1)N1CCc2c(nc(-c3cccnc3)[nH]c2=O)C1	none
CCN1c2cc(C)ccc2-n2cccc2C12CCN(S(=O)(=O)c1ccc(C(C)(C)C)cc1)CC2	none
COc1ccc(S(=O)(=O)NCCc2csc(-c3ccc(Cl)cc3)n2)cc1C	none
CCc1ccc(NC(=O)N2CCc3nc(-c4ccc(OC)c(OC)c4)sc3C2)cc1	Tg IFNy HTS -79
CCc1ccc2c(c1)cc(S(=O)(=O)c1ccccc1)c(=O)n2CC(=O)N1CCCCC1	none
CC1(C(=O)NCc2ccc(F)cc2F)CCN(C(=O)c2ccc(C(C)(C)C)cc2)CC1	Tg IFNy HTS -90.8
CCN(CC)C(=O)C1Cn2ccnc2C2(CCN(Cc3nccs3)CC2)O1 (configuration not stated)	none
CC(=O)N1CC[C@]2(CCC[C@@H](CNC(=O)c3cccn3C)O2)C1	none
CN(Cc1nc(-c2ccccc2)no1)C(=O)c1ccc(CO)o1	none
CNc1ncc(CN(C)C(=O)c2cccc(C#CC(C)(C)O)c2)cn1	none
CN1C[C@@H]2CCN(C(=O)NCc3ccccc3)CC[C@H]2S1(=O)=O	none
Cc1cccc(OCC(=O)N2CCn3nc(C(=O)N4CCN(C)CC4)cc3C2)c1	none
COC(=O)c1c(NC(C)c2ccccc2)c2cccc(Cl)c2[nH]c1=O (configuration not stated)	none
Cc1ccc(CN2CCc3nnc(COCCN(C)C)n3CC2)s1	none
Cc1oc2cc(O)cc(O)c2c(=O)c1-c1ccccc1	none
COc1ccc(-c2nc(C)c(C(C)=O)n2O)cc1OC	none
COc1ccc2c(c1)NC1(CCN(S(=O)(=O)c3c(C)cc(C)cc3C)CC1)c1cccn1-2	none
COc1cc(Br)c(CCC#N)cc1OC	none
